Composite z-score and z-score data for 14 compounds are collected here from PubChem BioAssay.

Calls of active or inactive are those of the source.

The test system of assay [1] is Plasmodium falciparum Sir2 (PF13_0152, Sir2A). The experiment in a line: pfSir2 binders on small-molecule microarrays, primary screen, biochemical, small-molecule microarray, 635 nm fluorescence (AID 1098).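 Further: score merges spot fluorescence intensity with its signal-to-noise ratio.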 The conditions noted are these: small-molecule microarray binding, fluorescence 635 nm; higher = more signal.
Assay [2] is described as follows: small-molecule microarray binders of probe aDKK1, primary screen, biochemical, biotinylated probe, 635/667 nm fluorescence (AID 1099).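 Further: score merges 667nm spot fluorescence with signal to noise across triplicate slides; reference of the scale not given here.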 Conditions: higher = more signal.
Assay [3] in a line: small-molecule microarray binders of probe aCHRDL2, primary screen, biochemical, biotinylated probe, 635/667 nm fluorescence (AID 1100). Conditions: higher = more signal.
Assay [4] is described as follows: splicing luciferase reporter signal modulators, primary screen, spliceosome inhibition project, cell-based, HEK293, splice +/- reporter (AID 1101).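 Further: HEK293 cells carrying a splicing-competent luciferase reporter gene; test concentration not given here.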 The conditions noted are these: luminescence, 24 h, higher = more signal, called active from +8 up or from −8 down.
The target in assay [5] is Fibroblast growth factor 10 (Homo sapiens) (UniProt O15520). The assay is described as follows: FGF10 binders on small-molecule microarrays, primary screen, biochemical, small-molecule microarray, 635 nm fluorescence (AID 1102). The conditions noted are these: FGF10 binding, fluorescence 635 nm, higher = more signal.
Chain of Fibroblast growth factor 10 (Homo sapiens) (O15520 whole entry, looked up): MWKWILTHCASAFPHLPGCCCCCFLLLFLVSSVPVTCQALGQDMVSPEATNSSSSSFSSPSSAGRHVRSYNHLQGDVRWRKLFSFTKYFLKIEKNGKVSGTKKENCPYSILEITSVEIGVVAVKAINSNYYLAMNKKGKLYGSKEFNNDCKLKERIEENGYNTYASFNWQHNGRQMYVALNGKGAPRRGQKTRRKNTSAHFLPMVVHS
The test system of assay [6] is glycogen synthase kinase-3 (GSK3A per assay name; protocol says GSK3B). The experiment in a line: GSK3 binders on small-molecule microarrays, primary screen, biochemical, small-molecule microarray, 635 nm fluorescence, GSK3A (AID 1103). Further: the record names both GSK3A and GSK3B. The conditions noted are these: small-molecule microarray binding, fluorescence 635 nm; higher = more signal.
Assay [7] has as its target Epidermal growth factor receptor (Homo sapiens) (UniProt P00533). The assay is described as follows: EGFR binders on small-molecule microarrays, primary screen, biochemical, small-molecule microarray, 635 nm fluorescence (AID 1104).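 Further: score merges 667 nm emission intensity with spot signal to noise over triplicate slides.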 Conditions: EGFR binding, higher = more signal.
Assay [8] has as its target Follistatin-related protein 3 (Homo sapiens) (UniProt O95633). The assay is described as follows: FSTL3 binders on small-molecule microarrays, primary screen, biochemical, small-molecule microarray, 635 nm fluorescence (AID 1105).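 Further: score merges emission near 667 nm and signal to noise per printed spot across three slides.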 Conditions: FSTL3 binding, higher = more signal.
Assay [9] concerns the target Dickkopf-related protein 1 (Homo sapiens) (UniProt O94907). The assay is described as follows: DKK1 binders on small-molecule microarrays, primary screen, biochemical, small-molecule microarray, 635 nm fluorescence scan (AID 1106).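 Further: score merges emission near 667 nm with signal to noise over three replicate slides.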 Conditions: DKK1 binding, higher = more signal.
Assay [10] relates to Inhibin beta A chain (activin A). The assay is described as follows: INHBA (activin A) binders on microarrays, primary screen, biochemical, small-molecule microarray, 635 nm fluorescence scan (AID 1107).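 Further: mouse activin A protein probed at 4.33 µg/mL on printed slides; score merges bound-protein fluorescence near 667 nm with spot signal-to-noise.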 The conditions noted are these: small-molecule microarray binding, higher = more signal.

Chain of Follistatin-related protein 3 (Homo sapiens) (O95633 whole entry, looked up): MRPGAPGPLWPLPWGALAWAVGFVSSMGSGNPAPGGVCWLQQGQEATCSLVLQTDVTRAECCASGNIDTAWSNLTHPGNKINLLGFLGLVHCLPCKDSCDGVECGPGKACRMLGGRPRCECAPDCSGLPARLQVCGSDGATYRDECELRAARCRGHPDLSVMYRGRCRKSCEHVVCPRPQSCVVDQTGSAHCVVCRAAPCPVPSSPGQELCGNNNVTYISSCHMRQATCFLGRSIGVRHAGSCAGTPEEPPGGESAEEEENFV
Chain of Dickkopf-related protein 1 (Homo sapiens) (O94907 whole entry, looked up): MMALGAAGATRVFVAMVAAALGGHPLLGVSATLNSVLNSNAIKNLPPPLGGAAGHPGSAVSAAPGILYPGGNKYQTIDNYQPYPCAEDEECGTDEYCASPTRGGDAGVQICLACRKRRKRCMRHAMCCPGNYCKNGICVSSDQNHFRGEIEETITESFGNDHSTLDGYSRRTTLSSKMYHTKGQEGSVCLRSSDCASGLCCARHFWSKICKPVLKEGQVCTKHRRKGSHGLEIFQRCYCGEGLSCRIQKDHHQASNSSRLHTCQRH
Chain of Epidermal growth factor receptor (Homo sapiens) (P00533 whole entry, looked up): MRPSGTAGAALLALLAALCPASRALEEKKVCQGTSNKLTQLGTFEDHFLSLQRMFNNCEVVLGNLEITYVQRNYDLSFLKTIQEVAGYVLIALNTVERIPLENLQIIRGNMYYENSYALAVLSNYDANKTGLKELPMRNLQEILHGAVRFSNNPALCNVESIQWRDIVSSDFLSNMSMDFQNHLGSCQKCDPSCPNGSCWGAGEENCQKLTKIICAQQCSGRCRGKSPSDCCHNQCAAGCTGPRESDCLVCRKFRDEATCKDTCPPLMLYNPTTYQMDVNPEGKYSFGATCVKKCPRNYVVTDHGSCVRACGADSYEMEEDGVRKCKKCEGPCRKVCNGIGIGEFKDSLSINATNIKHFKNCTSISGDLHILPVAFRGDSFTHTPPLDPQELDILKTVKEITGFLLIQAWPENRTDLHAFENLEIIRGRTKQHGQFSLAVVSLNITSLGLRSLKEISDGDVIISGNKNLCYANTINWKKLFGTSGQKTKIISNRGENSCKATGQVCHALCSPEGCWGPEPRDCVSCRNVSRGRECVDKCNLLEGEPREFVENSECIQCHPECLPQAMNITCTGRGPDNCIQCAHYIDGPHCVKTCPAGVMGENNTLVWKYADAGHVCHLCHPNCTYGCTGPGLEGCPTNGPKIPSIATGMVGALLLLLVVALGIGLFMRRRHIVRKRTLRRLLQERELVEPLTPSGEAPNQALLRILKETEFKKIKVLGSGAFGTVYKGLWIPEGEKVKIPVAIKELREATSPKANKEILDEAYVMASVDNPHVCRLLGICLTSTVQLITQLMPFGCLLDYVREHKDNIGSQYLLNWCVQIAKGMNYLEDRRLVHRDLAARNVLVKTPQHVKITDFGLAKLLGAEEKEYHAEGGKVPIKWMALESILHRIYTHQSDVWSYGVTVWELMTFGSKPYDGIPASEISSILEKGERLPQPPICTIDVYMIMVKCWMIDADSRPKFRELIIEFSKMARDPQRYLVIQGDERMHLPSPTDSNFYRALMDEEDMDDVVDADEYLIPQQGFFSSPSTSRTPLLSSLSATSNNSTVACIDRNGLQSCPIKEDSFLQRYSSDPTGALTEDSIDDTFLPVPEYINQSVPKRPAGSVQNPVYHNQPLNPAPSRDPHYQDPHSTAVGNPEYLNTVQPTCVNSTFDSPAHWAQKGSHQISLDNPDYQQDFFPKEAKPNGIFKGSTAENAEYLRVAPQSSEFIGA

On to `NC(=O)[C@@]1(Cc2ccccc2)COC(c2ccc(OCCCO)cc2)=N1`, for which the composite z-score was 0.0491 in assay [1]; 0.618 in assay [2]; 0.836 in [3]; 0.594 in [5]; -0.923 in [6]; -0.377 in assay [7]. Further, the composite z-score in assay [8] is -0.807; in assay [9] it was -0.636; in assay [10], 0.663. Besides, the z-score in assay [4] was 0.444 (inactive).
As for `O=C(Cc1ccccc1)[C@H]1C2C=CCCC(c3ccccc3)=C2CN1Cc1ccccc1` (stereo not given in full), the composite z-score in [1] is -0.313; in assay [2] it was -0.138; in assay [3], -0.191; in assay [5], -0.0435; in assay [6], -0.117; in assay [7], -0.097. For the same compound, the composite z-score in assay [8] is -0.137; in assay [9] it was 0.191; in assay [10], 0.707. Further, the z-score in assay [4] was -0.445 (inactive).
In the case of `CO[C@H]1O[C@H](CO)[C@@H](OC(=O)CCc2ccccc2)[C@@H]2OC(=O)[C@@H](Cc3ccccc3)C/C=C/C[C@H](Cc3ccccc3)C(=O)O[C@@H]12`, the composite z-score in assay [1] was 0.228; in assay [2], 0.253; in assay [3] it was 0.585; in [5], 0.469; in assay [6], 0.714; in assay [7], -0.199. Besides, the composite z-score in assay [8] came to 1.11; in assay [9] it was 0.46; in assay [10], 0.925. The z-score in assay [4] is -1.57 (inactive).
`O=C(O)[C@@H]1[C@@H]2C(=O)N(c3ccccc3)C(=O)[C@@H]2C[C@@H]1Sc1ccccc1`: the composite z-score was 1.61 in assay [1]; 0.638 in [2]; 0.519 in assay [3]; -0.694 in assay [5]; -1.74 in assay [6]; -0.498 in assay [7]. Further, the composite z-score was -0.852 in assay [8], -1.19 in [9] and 0.656 in assay [10]. Besides, the z-score in [4] is 0.393 (inactive).
As for `CCCC=C(CCC)[C@@H](NC(=O)c1cccs1)c1ccc(C(=O)OC)cc1`, the composite z-score came out at 0.366 in [1]; 1.96 in assay [2]; 0.824 in [3]; 1.31 in assay [5]; 0.625 in assay [6]; 0.782 in assay [7]. Moreover, the results for the composite z-score in assay [8], in assay [9] and in assay [10] were 0.89, 0.473 and -0.032, respectively. The z-score in [4] is -0.571 (inactive).
For the compound `CCN(CC)c1ccc(N2CC=CC34O[C@@H]5/C=C\CCCOC(=O)C5[C@H]3C(=O)N(C(C)CO)[C@@H]4C2=O)cc1` (stereo not given in full), the composite z-score in assay [1] is 1.03; in assay [2] it was -0.213; in [3] it was -0.445; in assay [5], -0.184; in [6], -0.208; in assay [7], -0.243. Besides, the composite z-score in assay [8] was -0.232; in assay [9], 0.512; in assay [10] it was 1.03. Moreover, the z-score in assay [4] was -0.0084 (inactive).
As for `COCCOC(=O)N1C(=O)[C@@]2(c3cc(C#CC4(O)CCCCCC4)ccc31)[C@H](C(=O)Nc1nc3ccccc3s1)[C@H]1C(=O)O[C@H](c3ccccc3)[C@H](c3ccccc3)N1[C@@H]2c1ccc(O)cc1`, the composite z-score came out at 1.26 in [1]; 0.316 in assay [2]; 0.407 in [3]; 0.992 in assay [5]; 1.29 in [6]; 0.605 in [7]. Also, the composite z-score in assay [8] is 1.3; in assay [9], 0.875; in assay [10], 0.363. Besides, the z-score in [4] is 1.36 (inactive).
Turning to `C=C[C@H](C)[C@H](OC(=O)Nc1ccc(SC)cc1)c1ccc(OCCO)cc1`, the composite z-score in assay [1] came to 1.12; in [2] it was 0.157; in assay [3] it was 0.916; in assay [5], 0.515; in assay [6], 0.394; in assay [7], 0.183. Besides, the composite z-score in assay [8] turned out to be 0.42; in assay [9], 0.148; in [10] it was 0.081. Besides, in [4], the z-score is -3.34 (inactive).
As to `C=CCC(OC(C)=O)[C@@H]1[C@@H](N(Cc2ccc(-c3cccc(C(F)(F)F)c3)o2)C(=O)c2ccc(-c3ccccc3)cc2)c2cc(OCCCO)ccc2N1C(=O)Cc1ccc2ccccc2c1` (stereo not given in full), the composite z-score was -0.417 in assay [1]; -0.155 in [2]; 0.532 in [3]; -0.186 in assay [5]; -1.22 in assay [6]; -0.782 in assay [7]. In addition, the values for the composite z-score in assay [8], in [9] and in assay [10] were -0.116, -0.403 and 0.841, respectively. The z-score in assay [4] is -0.435 (inactive).
As to `Cc1ccc(NN2C(C(O)c3c(F)cccc3Cl)C=CC3C(=O)N(C4CCCCC4)C(=O)C32)cc1` (stereo not given), the composite z-score in assay [1] is 0.338; in [2], 0.827; in assay [3] it was 1.07; in [5], 0.425; in [6] it was 1.3; in assay [7], -0.184. The results for the composite z-score in assay [8], in assay [9] and in [10] were 0.716, -0.258 and 1.32, respectively. In addition, in [4], the z-score is -1.19 (inactive).
On to `COc1ccccc1CN1C(=O)c2ccccc2[C@](Cc2ccccc2I)(C(=O)O)[C@@H]1c1ccc(CO)cc1`, for which the composite z-score in assay [1] was determined as 1.19; in [2], 0.552; in [3], 0.485; in assay [5], 1.2; in assay [6] it was 0.941; in assay [7], 0.719. The composite z-score in assay [8] was 0.993; in assay [9] it was 0.441; in assay [10], 0.933. The z-score in [4] was -0.498 (inactive).
`[N-]=[N+]=Nc1ccccc1C[C@@]1(C(=O)NCCN2CCOCC2)N=C(c2ccc(OCCCO)cc2)O[C@@H]1c1ccccc1N=[N+]=[N-]`: the composite z-score in assay [1] was 1.53; in [2], 0.664; in assay [3], 1.04; in assay [5], 0.968; in [6], 1.31; in assay [7], -0.172. Also, the composite z-score in assay [8] worked out at 0.453; in [9] it was 0.136; in [10], 0.691. In addition, the z-score in assay [4] is -0.222 (inactive).
For the compound `CCOC(=O)C[C@H]1[C@H](OC(=O)Cc2ccc3c(c2)OCO3)[C@@H](NC(=O)C2CCCCC2)c2cc(OCCCO)ccc2N1C(=O)c1ccccc1`, the composite z-score in assay [1] is 0.0882; in assay [2], -0.173; in [3] it was -0.265; in assay [5], 0.27; in assay [6], -0.0848; in [7], 0.073. Moreover, the composite z-score in [8] was determined as 0.145; in assay [9], 0.351; in assay [10] it was 0.193. The z-score in assay [4] was -0.664 (inactive).
In the case of `CN1C2C=C(CCCO)C(C3C(=O)N(C(N)=O)C(=O)C32)C1C1CC1` (stereo not given), the composite z-score in assay [1] was -0.149; in assay [2], -0.105; in assay [3] it was 0.1; in assay [5] it was -0.0933; in assay [6], -0.0699; in assay [7], -0.0436. Besides, the composite z-score was -0.785 in assay [8], 0.0144 in [9] and -0.393 in [10]. Also, in assay [4], the z-score is 0.93 (inactive).
